Laboratory results reported in PubChem BioAssay (NCATS).
Inconclusive results are not listed. Activity calls are given as the source filed them. The call rests on the fitted dose curve; in most records, active means well fitted inhibition curve with a large enough effect; inconclusive means small, poorly fitted or top-dose-only effect; inactive means no such curve, though single readings can be large or run the other way. Non-standard residues stand in square brackets, D forms with d. Residues, ends and D or L forms follow the SMILES beside them.

assay: BET inhibitor-based combinations targeting novel dependencies in MECOM-rearranged (r) AML: OCI-AML3 cell line (AID 2202232); conditions: CellTiter-Glo luminescence, 48 h; Potency: OCI-AML3 viability; series mostly up to 46 µM; further: nearly all actives have a fitted effect of over 35% in size
Excerpt: Ecotropic viral insertion site 1 (EVI1) is located on chromosome 3q26.2 as part of the MECOM (MDS and EVI1 complex) locus. Under normal hematopoiesis, EVI1 is a regulator of hematopoietic stem cell maintenance and self-renewal and EVI1 levels decrease as the cells differentiate. In approximately 5-10% of de novo acute myeloid leukemia (AML) EVI1 is aberrantly expressed, including Chromosomal inv(3)(q21;q26.2) or t(3;3)(q21;q26.2) alterations (MECOM-r) that account for about 50% of AML with EVI1 overexpression 31. AMLs with high levels of EVI1 have a poor prognosis and an overall survival time averaging between 10-14 months. EVI1 overexpression confers resistance in leukemia cells, highlighting the need to develop new targeted therapies for EVI1 overexpressing AMLs.
Here, we performed an unbiased chemical drug screening by evaluating the single agent activity of a collection of 2,480 oncology-focused, approved and investigational drugs (NCATS Mechanism Interrogation Plates, MIPE v5.0) against a panel of seven AML cell lines. These included four MECOM-r cell-lines (AML-191, AML-194, UCSD-AML1 and HNT-34) and three non-MECOM-r AMLs (MV4-11, OCI-AML3 and SET-2). Exploiting the mechanistic redundancy built in the library, we identified target-level sensitivities in MECOM-r AML cells and relative activity as compared to other AML subtypes.
A collection of 2480 mechanistically annotated dugs (MIPE v5.0) was used to screen four 3q26.2 rearranged AML cell lines and three non-3q26.2 rearranged AML cell lines. This library purposely exploits redundancy by including multiple inhibitors of key onco-targets, while simultaneously encompassing mechanistic diversity, targeting more than 800 distinct mechanisms of action. Briefly, cells were seeded in 5 uL of growth media using a Multidrop Combi dispenser into 1536 well white polystyrene tissue culture treated plates (Corning) at a density of 500cells/well. For each cell-line, for each of the 2480 drugs in MIPE v5.0 library, an 11-point dose curve was generated via a 1536 pin-tool. Plates were incubated for 48 hr at standard incubator conditions, covered by a stainless steel gasketed lid to prevent evaporation. Cell viability was determined by luminescence based, Cell Titer Glo assay (Promega). In detail, 3 uL of Cell Titer Glo were added to each well and plates were incubated at room temperature for 15 min with a stainless-steel lid in place. Luminescence readings were taken using a Viewlux (PerkinElmer) with a 2 s exposure time per plate. Compound dose-response curves were normalized to DMSO and empty well controls on each plate. Quantitative drug activity data from dose-response curves was determined utilizing area Under the Curve (AUC) and Z-transformed AUC (Z-AUC, a mean-centering transformation applied to each individual cell-line screened).
Potency means the concentration at half of the fitted maximal effect.

| SMILES | Potency |
| --- | --- |
| C=CC(=O)Nc1ccc2ncnc(Nc3ccc(OCc4cccc(F)c4)c(Cl)c3)c2c1 | 5.9 µM (active) |
| COc1cc2c(cc1OC(C)C)[C@H](c1ccc(Cl)cc1)N(c1ccc(N(C)CC3CCC(N4CCN(C)C(=O)C4)CC3)cc1)C(=O)C2 (stereo not given in full) | 11.8 µM (active) |
| CNC(=O)[C@H](Cc1c[nH]c2ccccc12)NC(=O)[C@@H](CC(=O)NO)CC(C)C | inactive |
| Cn1c(NCCN(CCO)CCCc2ccc([N+](=O)[O-])cc2)cc(=O)n(C)c1=O | inactive |
| O=C(/C=C\n1cnc(-c2cc(C(F)(F)F)cc(C(F)(F)F)c2)n1)N1CC(F)(F)C1 | 2.63 µM (active) |
| COc1cc2ncnc(Nc3cccc(Cl)c3F)c2cc1OC(=O)N1CCN(C)C[C@H]1C | 13.2 µM (active) |
| CCS(=O)(=O)Nc1ccc2[nH]c(O)c(C(=Nc3ccc(CN4CCCCC4)cc3)c3ccccc3)c2c1 | 0.235 µM (active) |
| COc1cc(C(=O)NC(N)=Nc2ccc(C)c(NC(=O)c3ccc(-c4ccccc4)cc3)c2)cc(OC)c1OC | 18.6 µM (active) |
| Cc1cc(C(=O)Nc2cc(Nc3ccc4c(/C=C/c5ccccn5)n[nH]c4c3)ccc2F)n(C)n1 | 18.6 µM (active) |
| CC(C)C[C@@H]1NC(=O)[C@@H](C(C)C)NC(=O)[C@@H]2CCCN2C(=O)[C@@H](CC(=O)O)NC(=O)[C@@H](Cc2c[nH]c3ccccc23)NC1=O (cyclo(L[dW][dD]P[dV])) | inactive |
| Nc1ncnc(Nc2ccc(OCc3ccccc3)c(Cl)c2)c1/C=N/OCCN1CCOCC1 | inactive |
| O=C(NO)c1ccc(C2=Nc3ccccc3Oc3ccccc32)cc1 | 5.25 µM (active) |
| N#CC(c1ccnc(NCCc2cccnc2)n1)c1nc2ccccc2s1 (stereo not given) | 18.6 µM (active) |
| CC[C@@]1(O)C[C@H](O[C@H]2C[C@H](N(C)C)[C@H](O[C@H]3C[C@H](O)[C@H](O[C@H]4CCC(=O)[C@H](C)O4)[C@H](C)O3)[C@H](C)O2)c2c(cc3c(c2O)C(=O)c2c(O)cccc2C3=O)[C@@H]1C(=O)OC | 3.32 µM (active) |
| Cc1ccc(-n2[nH]c(C)c(N=Nc3cccc(-c4cccc(C(=O)O)c4)c3O)c2=O)cc1C | inactive |
| Cc1c(-c2c(-c3ccc(F)o3)sc3ncnc(O[C@@H](Cc4ccccc4OCc4ccnn4CC(F)(F)F)C(=O)O)c23)ccc(OCCN2CCN(C)CC2)c1Cl | 0.296 µM (active) |
| CC(C)(C)NC(=O)c1cncn1C1CCN(c2ccc(-c3nnc(C(F)(F)F)o3)cn2)CC1 | 1.05 µM (active) |
| COc1cc(C(=O)O)ccc1NC(=O)[C@@H]1N[C@@H](CC(C)(C)C)[C@](C#N)(c2ccc(Cl)cc2F)[C@H]1c1cccc(Cl)c1F | 2.09 µM (active) |
| CCCS(=O)(=O)c1nc(NC2CC2)cc(-c2ccc3c(ccn3C3CC(C)(C)NC(C)(C)C3)c2)n1 | 2.78 µM (active) |
| COc1cccc2c1C(=O)c1c(O)c3c(c(O)c1C2=O)C[C@@](O)(C(C)=O)C[C@@H]3O[C@H]1C[C@H](N)[C@H](O)[C@H](C)O1 | 0.0934 µM (active) |

| SMILES | Potency |
| --- | --- |
| COc1cc(Nc2cnc(C#N)c(O[C@H](C)CN(C)C)n2)ncc1-c1cnn(C)c1 | 1.32 µM (active) |
| C[C@@H]1CCNC(=O)c2cc3ccc(C(=O)Nc4nc5ccccc5n4CCCN(C)C)cc3n21 | 6.61 µM (active) |
| CO[C@@H]1[C@@H](O)[C@H](O)[C@@H](n2c3c(Cl)cccc3c3c4c(c5c6cccc(Cl)c6[nH]c5c32)C(=O)NC4=O)O[C@H]1CO | 1.32 µM (active) |
| C=CC(=O)Nc1cccc(C)c1Nc1ncc2cc(-c3c(Cl)c(OC)cc(OC)c3Cl)ccc2n1 | 10.5 µM (active) |
| COc1cccc2c1C(=O)c1c(O)c3c(c(O)c1C2=O)C[C@@](O)(/C(CO)=N/NC(=O)CCCCCN1C(=O)C=CC1=O)C[C@@H]3O[C@H]1C[C@H](N)[C@H](O)[C@H](C)O1 | 0.417 µM (active) |
| CC(=O)OCC(=O)[C@@]12OC(C)(C)O[C@@H]1C[C@H]1[C@@H]3C[C@H](F)C4=CC(=O)C=C[C@]4(C)[C@@]3(F)[C@@H](O)C[C@@]12C | inactive |
| CC(C)(O)CC[C@@H](O)[C@](C)(O)[C@H]1CC[C@@]2(O)C3=CC(=O)[C@@H]4C[C@@H](O)[C@@H](O)C[C@]4(C)[C@H]3CC[C@]12C | inactive |
| CN(C)CCCOc1ccc(-c2ccc3ncc4c(c3c2)n(C2CCOCC2)c(=O)n4C)cn1 | 7.23 µM (active) |
| NC(=O)c1nc(F)c[nH]c1=O | inactive |
| CC[C@@]1(O)C(=O)OCc2c1cc1n(c2=O)Cc2c-1nc1cc(F)c(C)c3c1c2[C@@H](N)CC3 | 0.0053 µM (active) |
| C=C[C@@H]1CN2CCC1C[C@H]2[C@H](O)c1ccnc2ccc(OC)cc12 (stereo not given in full) | 20.9 µM (active) |
| OCCNC1CCCc2c1[nH]c1ccc(-c3ccccc3)cc21 (stereo not given) | 16.6 µM (active) |
| Cc1ccc(-n2nc(C(C)(C)C)cc2NC(=O)NCc2cc(F)ccc2Oc2ccc3c(cnn3CCO)c2)cc1 | 14.8 µM (active) |
| CCOC(=O)c1c(CSc2ccccc2)n(C)c2cc(Br)c(O)c(CN(C)C)c12 | 11.8 µM (active) |
| CN1CCN(Cc2ccc(Nc3ncc(Cl)c(Nc4ccccc4S(=O)(=O)N(C)C)n3)cc2)CC1 | 0.191 µM (active) |
| COc1cc(N2CCN(C)CC2)ccc1Nc1ncc2c(n1)N(C)c1ccccc1C(=O)N2 | 18.6 µM (active) |
| CNC1CCCN(c2c(F)cc3c(=O)c(C(=O)O)cn(C4CC4)c3c2OC)C1 (stereo not given) | inactive |
| Cc1cc(C(=O)NOCCO)c(Nc2ccc(I)cc2F)n(C)c1=O | 0.0059 µM (active) |
| N=C(N)c1ccc2nc(-c3cc(CC(=O)N[C@@H](CC(=O)O)C(=O)O)cc(-c4cc(S(N)(=O)=O)ccc4O)c3O)[nH]c2c1 | inactive |
| N=C1S/C(=C\c2ccc(-c3ccc4c(c3)C(=O)NC4=O)o2)C(=O)N1c1ccc(Br)cc1 | inactive |
